The source of these data is PubChem BioAssay AID686970 (National Center for Advancing Translational Sciences (NCATS), 2013).

Among all 360,000 compounds or so, about 6,000 (1.7%) were called active. Where a call stands in place of a potency, no number is given. Inconclusive results (about 8%) are left out. The call rests on the fitted dose curve; in most records, active means well fitted cell-killing curve with a large enough effect; inconclusive means small, poorly fitted or top-dose-only effect, or effect the other way; inactive means flat fitted curve, though single readings scatter. For the sample, actives were picked, then their nearest neighbours and some compounds at random.
Potency means the concentration at half of the fitted maximal effect.

The nature of this assay: qHTS for induction of synthetic lethality in tumor cells producing 2HG: qHTS for the HT-1080-NT fibrosarcoma cell line.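 Further: NT is the 2HG producing partner of a matched IDH1 knockdown line; nearly all actives have a fitted effect of over 55% in size.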 The note with it: HT-1080-NT fibrosarcoma viability, CellTiter-Glo ATP luminescence, 48 h; series mostly up to 46.1 µM. The procedure, abridged: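 Toxicity toward the 2HG-producing NT line was scored as %Activity, normalised to DMSO and no-cell wells, from CellTiter-Glo luminescence after 48 hours' treatment.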
In the case of `CC(=O)Nc1ccc(CNc2nc(NCCN(C)C)nc3cc(-c4ccccc4)sc23)cc1`, the Potency is 11.6 µM (active).

Regarding `NC(CSC(c1ccccc1)(c1ccccc1)c1ccc(-c2ccccc2)cc1)C(=O)O` (stereo unspecified), the Potency entry is “inactive”.

For the compound `CCN1CCN(CCNC(=O)c2ccc3c(c2)NC(=O)/C(=C\c2cccc(Cl)c2)S3)CC1`, the Potency entry was “inactive”.

Consider `Cc1cc(C)n2c(NCc3ccccc3)c(CC(C)C)nc2n1`, for which the Potency result was “inactive”.

For the compound `CC1(C(=O)Nc2cccc3c2CCCC3)CCN1C(=O)CCc1ccc(Cl)cc1Cl` (stereo unspecified), the Potency result was “inactive”.

As to `COc1ccc(NC(=O)CCCOc2ccc(C(C)=O)cc2)cc1S(=O)(=O)N1CCCCC1`, the Potency result was “inactive”.

With `C=CCOc1cccc(C2C(C(=O)c3ccc(C)o3)=C(O)C(=O)N2CCN2CCOCC2)c1` (stereo unspecified), the Potency result was “inactive”.

For `CCOC(=O)[C@]12CCCC=C1N(Cc1ccc3c(c1)OCO3)C(=O)[C@H](CC(=O)NCc1cccs1)C2`, the Potency entry is “inactive”.

As to `CCOC(=O)c1cc(-c2sc(NC(=O)c3ccccc3)nc2C)n(CCO)n1`, the Potency result was “inactive”.

For the compound `Cc1cc2nc(-c3ccco3)c(Cc3cccc(F)c3)n2c(C)c1Br`, the Potency was 20.6 µM (active).

Take `CC(=O)C[C@@H]1OC[C@H](CO)N1S(=O)(=O)c1ccc(C)cc1`: the Potency result is “inactive”.

Consider `CCOc1cc(/C=C(\C#N)c2nc(-c3cccs3)c(NC(C)=O)s2)ccc1O`, for which the Potency was 3.26 µM (active).

As for `Cc1cccc(NC(=O)COC(=O)c2ccccc2OCc2cccc(Br)c2)c1`, the Potency entry is “inactive”.

For the compound `CCCCCn1c(=O)[nH]c2cc(C(=O)NCCCN3CCCCC3C)ccc2c1=O` (stereo unspecified), the Potency was 23.1 µM (active).

For the compound `CCCOc1ccc(/C=N/NC(=O)C2CC2)c(OCCC)c1`, the Potency entry is “inactive”.

With `CN1C[C@@H](CO)O[C@@H](n2cnc3c(N4CCN(CCO)CC4)ncnc32)C1`, the Potency result was “inactive”.

Regarding `N#Cc1c(NC(=O)CCCl)sc2c1CCCCC2`, the Potency is 23.1 µM (active).

Consider `Oc1cc2c(cc1O)CN(C(=S)NCCc1ccc(Cl)cc1)CCC2`, for which the Potency was 31.6 µM (active).

Regarding `COc1ccc(C(=O)NN(C)c2nc(-c3ccccc3)cc(C)c2S(C)(=O)=O)cc1`, the Potency entry was “inactive”.

As to `CCC(=O)N1Cc2cc(C(=O)NCc3cccc(F)c3)nc(-c3cccc(C4=CCCC4)c3)c2[C@H]1CCO`, the Potency result is “inactive”.

Turning to `COc1ccc(CCCc2nnc(SCc3nc4ccccc4c(=O)[nH]3)n2C)cc1`, the Potency result was “inactive”.

In the case of `O=C(NC(c1ccc(-c2ccccc2)cc1)c1cnccn1)C1CCN(CCOc2ccc(Cl)cc2Cl)CC1` (stereo unspecified), the Potency is 20.6 µM (active).

Turning to `CC(=O)NC(c1cccc(F)c1)c1nc(-c2cccc(F)c2)cs1` (stereo unspecified), the Potency entry is “inactive”.

As to `CCN1C(=O)[C@H]2[C@@H](c3ccc(C(F)(F)F)cc3)N[C@]3(CCCN(Cc4ccc(Br)cc4)C3=O)[C@H]2C1=O`, the Potency result was “inactive”.

Turning to `CCCCC(=O)N(C)c1c(CC)nc2c(OCc3ccc(S(C)(=O)=O)cc3)cccn12`, the Potency entry is “inactive”.

Regarding `CC[C@@H]1Cc2cc(O)ccc2C2=C1c1ccc(O)cc1C[C@H]2CC`, the Potency is 18.4 µM (active).

For `Cc1cccc(CNC(=O)c2sc(=O)n(Cc3ccccc3C)c2C)c1`, the Potency result is “inactive”.

For the compound `CCCCC(=O)Nc1ccc(C(=O)Nc2cc(C(F)(F)F)ccc2Cl)cc1`, the Potency was 16.4 µM (active).

For the compound `CS(=O)(=O)Nc1cccc(C2=NN(C(=O)c3cccc(F)c3)C(c3cccs3)C2)c1` (stereo unspecified), the Potency entry is “inactive”.

On to `CCOC(=O)C1=CCC(c2ccc(F)cc2)N(S(=O)(=O)c2ccc(C)cc2)C1` (stereo unspecified), for which the Potency result was “inactive”.

`CCCCCCNC(=O)O[C@H]1CN(C(=O)OC(C)C)N(C(=O)OC(C)C)[C@@H]2CN(S(=O)(=O)c3ccc(C)cc3)C[C@]12O`: the Potency is 20.6 µM (active).

With `O=C(Nc1ccc(C(=O)N2CCOCC2)cc1)Nc1cccc(C(F)(F)F)c1`, the Potency entry was “inactive”.

Regarding `O=C(C(=O)N1CCN(c2ccccc2)CC1)c1ccc2c(c1)OCO2`, the Potency entry was “inactive”.

Take `COc1ccccc1NC(=O)COc1ccc(C(=O)OCC(=O)N(C(C)C)C(C)C)cc1OC`: the Potency result was “inactive”.

For `O=C(NCCc1ccccc1)c1cccc(NC(=O)c2ccccc2)c1`, the Potency result was “inactive”.

Turning to `c1ccc(CNCc2ccc(CNCc3ccccc3)cc2)cc1`, the Potency result was “inactive”.

For the compound `COCCn1c(SCC(=O)Nc2ccc(F)cc2F)nc2c(c1=O)SCC2`, the Potency entry is “inactive”.

On to `CCOc1cccc(=O)c2c(C)n(CC3CCCO3)c(C)c12` (stereo unspecified), for which the Potency result is “inactive”.

With `CO[C@@H]1CN(C)C(=O)c2cc(NC(=O)Nc3cc(F)ccc3F)ccc2OC[C@H](C)N(C(=O)c2ccccn2)C[C@@H]1C`, the Potency entry is “inactive”.

In the case of `CCCNC(=O)C1(C)CCCN(Cc2cccc(C(F)(F)F)c2)C1` (stereo unspecified), the Potency result was “inactive”.

On to `O=C(CCC(=O)OCc1ccc(Cl)cc1)Nc1ccccc1`, for which the Potency result was “inactive”.

Regarding `CCS(=O)(=O)Nc1ccc(C2=NN(C(C)=O)C(c3cccs3)C2)cc1` (stereo unspecified), the Potency is 23.1 µM (active).

With `Fc1cccc(Cc2c(-c3ccc(Cl)cc3)nc3ccc(Cl)cn23)c1`, the Potency entry is “inactive”.

`COc1ccccc1N1CCN(C(=O)c2cc(=O)c3cc(C)cc(C)c3o2)CC1`: the Potency was 0.0206 µM (active).

With `O=C(NCCc1ccccc1)C1CCN(S(=O)(=O)c2ccc(Br)s2)CC1`, the Potency result is “inactive”.

As for `Cc1nnnn1/C(=C\c1ccccc1)C(=O)OCC(=O)N1CC2(C)CC1CC(C)(C)C2` (stereo unspecified), the Potency was 23.1 µM (active).

Take `O=C(O)c1ccc(NC(=O)c2ccc(COc3ccc(Cl)cc3)o2)cc1`: the Potency entry is “inactive”.

On to `O=C(Nc1cc(Br)ccc1F)c1nc[nH]c1C(=O)NCc1ccccc1`, for which the Potency result was “inactive”.

Take `COc1ccc(CCNC(=O)/C(C#N)=C2\N=C(NC(=O)c3cccs3)c3ccccc32)cc1`: the Potency result was “inactive”.

As to `Nc1[nH]c(C(=O)c2ccccc2)c(-c2ccc(Br)cc2)c1C(=O)NC1CC1`, the Potency entry is “inactive”.

On to `O=C(CCN1CCCCC1)Nc1ccc(F)c(F)c1`, for which the Potency result was “inactive”.

`COc1ccccc1NC(=O)C1CCCN1S(=O)(=O)c1ccc(Cl)cc1` (stereo unspecified): the Potency result is “inactive”.

With `O=C1NC[C@H](CCCCN2C[C@H](Cc3ccc(O)cc3)N(CC3CCCCC3)C(=O)C2=O)N(CCc2ccccc2)C1=O`, the Potency result was “inactive”.

As to `Cc1ccccc1S(=O)(=O)NC(=O)C1(C)CCN1C(=O)C1(c2ccc(Cl)cc2)CC1` (stereo unspecified), the Potency result was “inactive”.

As for `Nc1nc2c(ncn2[C@@H]2O[C@H](CNCc3ccc(OCCCN4CCOCC4)cc3)[C@@H](O)[C@H]2O)c(=O)[nH]1`, the Potency result was “inactive”.

In the case of `Clc1cccc(Cl)c1OCCOCCNCc1ccccc1`, the Potency entry is “inactive”.

As to `COc1cc(NC(=O)c2[nH]cnc2C(N)=O)cc(C(=O)Nc2cccc(C(F)(F)F)c2)c1`, the Potency is 18.4 µM (active).

Turning to `COc1ccc(NC(=O)CN(C)C(=O)c2ccc(COc3ccccc3)o2)cc1`, the Potency result is “inactive”.

In the case of `CCc1nc2c(OCC(=O)C(C)(C)C)cccn2c1N(C)C(=O)c1ccccc1F`, the Potency entry was “inactive”.

Consider `O=C(O)C1CCCN1c1nc(Cl)ccc1[N+](=O)[O-]` (stereo unspecified), for which the Potency result was “inactive”.

As to `CC(=O)Nc1ccc(C=CC(=O)c2ccc([N+](=O)[O-])cc2)cc1`, the Potency result is “inactive”.

In the case of `CN(C)CCNC(=O)c1ccc(Cl)c2cc3ccccc3nc12`, the Potency was 20.6 µM (active).

In the case of `O=C(NCc1cccnc1)c1ccc2nc([C@@H]3O[C@H](CO)[C@H](O)[C@H](O)[C@H]3O)[nH]c2c1`, the Potency entry was “inactive”.

For `COc1cc(C)c(CN2CCN(C(=O)CCC(=O)c3ccc(C)s3)CC2)cc1OC`, the Potency entry was “inactive”.

As for `O=C(NN=Cc1ccccc1)c1ccccc1`, the Potency result was “inactive”.

Regarding `CCOc1ccccc1N1CCN(C(=O)COc2ccc3c(C)cc(=O)oc3c2)CC1`, the Potency result is “inactive”.

For the compound `COc1ccc(C(=O)OCC(=O)NCCCc2ccccc2)cc1OC`, the Potency result was “inactive”.

For `Cc1ccc(-n2c(SCC(=O)NCCC3=CCCCC3)nc3n[nH]c(C)c3c2=N)cc1Cl`, the Potency is 23.1 µM (active).

On to `CCCCCCCCCCOC(=O)Cn1c(COc2ccc(C)cc2)[n+](C)c2ccccc21`, for which the Potency is 18.4 µM (active).

In the case of `CSc1ncnc2c1ncn2CCCNCC(C)c1ccccc1` (stereo unspecified), the Potency entry is “inactive”.

In the case of `CC1(C)OC(=O)C2=C(C[C@@H](C3CCCC3)O[C@@H]2c2ccc(Cl)cc2)O1`, the Potency result is “inactive”.

Consider `COc1ccc(NS(=O)(=O)c2ccc(N3CCOCC3)c(NC(=O)/C=C/C(=O)O)c2)cc1`, for which the Potency entry is “inactive”.

Turning to `Cc1ccccc1OS(=O)(=O)c1cccc([N+](=O)[O-])c1`, the Potency result is “inactive”.

On to `COc1ccc(CNC(=O)C2CC(c3ccc(C(F)(F)F)cc3)=NO2)cc1` (stereo unspecified), for which the Potency result was “inactive”.

Take `COc1ccc(C2CC(c3ccccc3)=NN2C(=O)COC(=O)COc2ccccc2)cc1` (stereo unspecified): the Potency entry was “inactive”.

Take `CC(=O)Oc1ccc(Cn2c(C)c(C(=O)NCc3ccc(C#N)cc3)sc2=O)cc1`: the Potency result is “inactive”.

As to `COc1cccc(/C=C2\SC(=S)N(CCCC(=O)N3CCOCC3)C2=O)c1`, the Potency entry was “inactive”.

In the case of `COC(=O)[C@H](CCSC)NC(=O)Nc1ccc(OC)cc1`, the Potency entry is “inactive”.

Regarding `COc1ccc(C2=NOC(C(=O)NCc3ccco3)C2)cc1OC` (stereo unspecified), the Potency is 6.31 µM (active).

As for `CCOC(=O)N(C)c1c(CC)nc2c(OCc3ccccc3C(=O)OC)cccn12`, the Potency entry is “inactive”.

`Cc1cc(C)c(NC(=O)c2oc3ccccc3c2COc2ccccc2)c(C)c1`: the Potency result was “inactive”.

For the compound `CCC(C(=O)OCC(=O)Nc1ccccc1-c1ccccc1)c1ccccc1` (stereo unspecified), the Potency result was “inactive”.

Consider `Cc1ccc(-c2nn(-c3ccccc3)cc2C(=O)Nc2cccc(S(=O)(=O)N3CCOCC3)c2)cc1`, for which the Potency entry was “inactive”.

For `Cc1ccc(-c2nc3ccccn3c2Nc2ccc(F)cc2)o1`, the Potency result is “inactive”.

As for `COc1cccc(CN2CCC(C(=O)NC(c3ccc4c(c3)OCO4)c3ccccn3)CC2)c1` (stereo unspecified), the Potency entry is “inactive”.

Turning to `O=C1/C(=C/c2cccs2)CCc2ccccc21`, the Potency entry was “inactive”.

For the compound `CN(C)CCCn1c(=O)n(Cc2ccccc2)c(=O)c2c3c(sc21)CCCCC3`, the Potency is 16.4 µM (active).

For the compound `Cc1ccc(NC(=O)Cn2nnc(C(=O)NCc3ccco3)c2N)c(C)c1`, the Potency was 20.6 µM (active).

Take `COc1cc(/C=N/NC(=O)c2cc(-c3ccccc3C)nc3ccccc23)cc(OC)c1O`: the Potency entry is “inactive”.

`Cc1sc2nc(-c3ccccc3F)oc(=O)c2c1C`: the Potency result is “inactive”.

In the case of `COc1cccc(-c2cc(NC(C)=O)c3ncc(-c4cccc(C(C)=O)c4)n3c2)c1`, the Potency result was “inactive”.

Turning to `COC(=O)c1ccc2nc(-c3cccc(Br)c3)c(Cc3ccc(OC)cc3C)n2c1`, the Potency result was “inactive”.

Turning to `COc1ccc(C(=O)NCC[N+](C)(C)C)cc1`, the Potency result is “inactive”.

`Cc1cc(C)cc(OCC(=O)NCc2cc(C)nc3ccccc23)c1`: the Potency result was “inactive”.

With `O=C(NCCS(=O)(=O)N1CCN(c2ccccc2)CC1)c1cc(=O)c2ccccc2o1`, the Potency result is “inactive”.

Consider `O=C(c1ccccc1)N1CCN(c2cc(-c3ccccc3)nc3cc(-c4cccc(Cl)c4)nn23)CC1`, for which the Potency entry is “inactive”.
